PubChem BioAssay (EPA / NIEHS)
“And” between values parts separate entries of the source, which are not always exact repeats. Identical values can stand only once. The source made the active and inactive calls. Rule for the calls: active = hit-call score of the fitted dose curve at least 0.9, where 1 is the maximum; inactive = score below 0.9.

Each compound was assayed on Lipoprotein lipase (LPL), LPL (gene 4023) (assay: LTEA_HepaRG_LPL: Life Technologies and Expression Analysis (LTEA) Assay for Lipoprotein lipase (LPL) using HepaRG (AID 2283515)). Details: mRNA level, 48 h; actives raise or lower the signal.
Method: LTEA_HepaRG is a cell based, multiplexed-readout assay that uses HepaRG, a human liver cell line, with measurements taken at 48 hours after chemical dosing on a 96-well plate.LTEA_HepaRG_LPL is one of 102 assay component(s) measured in the LTEA HepaRG cell culture assay. It is a marker of Steatosis.Data from the assay component LTEA_HepaRG_LPL was analyzed into 1 endpoint. This assay endpoint, LTEA_HepaRG_LPL, was analyzed with bidirectional fitting relative to DMSO as the negative control and baseline of activity. Using a type of inducible reporter, measures of mRNA induction for gain or loss-of-signal activity can be used to understand regulation of transcription factor activity. To generalize the intended target to other relatable targets, this assay endpoint is annotated to the esterase intended target family, where the subfamily is lipase.
A total of 1060 chemcials from the ToxCast library were tested in eight-point concentration-response experiments. Cell culture and cytotoxicity assays were conducted at Thermo Fisher Scientific's Custom Services facility (Madison, WI). A single lot of human HepaRG cells (Thermo Fisher Scientific, Frederick, MD) was used for the cell culture experiments. 96-well format collagen type I coated plates of human HepaRG cells were prepared using established methods. Briefly, cryopreserved HepaRG cells were thawed, plated at a density of approximately 100,000 cells/well in HepaRG Thaw, Plate, and General Purpose media (HPRG770, Thermo Fisher Scientific), and incubated for 48 hours. 0.5% DMSO was selected as vehicle control to balance the requisite need of DMSO in HepaRG cultures to maintain differentiation (for example, baseline metabolism, proportions of hepatocytes vs. cholangiocytes), while enabling further hepatic receptor pathway activation (for example, PXR and CAR) in response to chemical exposure. 48 hours after plating, the culture medium was replaced with HepaRG Serum-Free Incudtion Media. Cells were exposed to each test chemical in duplicate and maintained in CO2 incubators for another 48 hours. Chemical plates were thawed to room temperature and 200x concentrations of treatment groups were prepared. 8-point conentration-reponse curves were made with the highest exposure at 100 uM, followed by half-log dilutions, all in 0.5% DMSO. Each test plate contained variouse controls, induction positive controls (1mM phenobarbital), cytotoxicity positive controls ([…] aflatoxin B1), vehicle controls (0.5% DMSO), and total lysis controls (0.5% DMSO). Cell morphology images were taken using an Essen IncuCyte FLR automated microscope, with six 96-well plates imaged in about 24 minutes. Images were captured and exported and JPEG files. Spent culture media was transfered to black-well plates for the LDH assay, and remaining media was sorted at -80 C for later use. Cells were treated with RLT buffer and frozen until shipped for gene expression analysis. Total RNA was isolated from the cell suspension in 75 uL of Buffer RLT (Qiagen, Germantown, MD 20874) by Quintiles/Expression Analysis (Durham, NC) using a custom isolation procedure. Total RNA from each plate well was transferred to a preamplification plate. Fluidigm's 96.96 Dynamic ArrayTM (Fluidigm, Amsterdam, the Netherlands) technology was used for gene expression analyses by quantitative reverse transcription polymerase chain reaction (qRT-PCR, performed by Quintiles/Expression Analysis, Durham, NC)89. Standard TaqManTM Assays (Applied Biosystems/ThermoFisher Scientific, Foster City, CA) were used to assess the expression of 93 genes selected based on their selectivity and sensitivity to important hepatic receptors known to be modulated by environmental chemicals; importance in human hepatocyte functionality; and hepatotoxicity. […]
With `CCCN(CCC)C(=O)SCC` the outcome was “inactive”. In the case of `c1ccc(Nc2ccccc2)cc1`, the outcome is reported as “inactive”. For `C#CCOC(=O)[C@@H](C)Oc1ccc(Oc2ncc(Cl)cc2F)cc1`, the outcome was “inactive”. In the case of `CCCN(CCC)c1c([N+](=O)[O-])cc(C(F)(F)F)c(N)c1[N+](=O)[O-]`, the outcome is reported as “inactive”. With `CCOC(=O)C(C)Oc1ccc(Oc2cnc3cc(Cl)ccc3n2)cc1` (stereo not given) the outcome was “inactive”. In the case of `C[C@]12CC[C@@H]3c4ccc(O)cc4C[C@@H](CCCCCCCCCS(=O)CCCC(F)(F)C(F)(F)F)[C@H]3[C@@H]1CC[C@@H]2O` (stereo not given in full), the outcome is reported as “inactive”. With `CCCCOCCOCCOCc1cc2c(cc1CCC)OCO2` the outcome was “inactive”. With `CC(C)CCCCCCc1ccc(O)cc1` the outcome was “inactive”. In the case of `S=C([S-])NCCNC(=S)[S-].[Mn+2]`, the AC50 is reported as 3.29 µM (active). In the case of `CCSC(=O)N(CC(C)C)CC(C)C`, the outcome is reported as “inactive”. `COC(=O)CSc1cc(N=c2sc(=O)n3n2CCCC3)c(F)cc1Cl` was tested, and the outcome was “inactive”. `OB(O)O` was tested, and the outcome was “inactive”. `CCCCC(CC)COC(=O)c1ccccc1C(=O)O` (stereo not given) was tested, and the outcome was “inactive”. For `CCOC(=O)NCCOc1ccc(Oc2ccccc2)cc1`, the AC50 was 81.6 µM (active). `COCCO` was tested, and the outcome was “inactive”. In the case of `CN(C)C(=O)Nc1ccc(Cl)c(Cl)c1`, the outcome is reported as “inactive”. For `CC(C)(c1ccc(O)cc1)c1ccc(O)cc1`, the outcome was “inactive”. With `N#CSCSc1nc2ccccc2s1` the outcome was “inactive”. With `CC(=O)S[C@@H]1CC2=CC(=O)CC[C@]2(C)[C@H]2CC[C@@]3(C)[C@@H](CC[C@@]34CCC(=O)O4)[C@H]12` the outcome was “inactive”. For `CCNc1nc(N)nc(Cl)n1`, the outcome was “inactive”. With `S=C(S)NCCNC(=S)S.[Mn+2].[S-]C([S-])=NCCN=C([S-])[S-].[Zn+2]` the AC50 was 1.11 µM (active) and 1.17 µM (active) and 2.99 µM (active). `O=C(Nc1ccc([N+](=O)[O-])cc1Cl)c1cc(Cl)ccc1O` was tested, and the outcome was “inactive”. With `CCOC(=O)c1ccc(O)cc1` the outcome was “inactive”. For `CC(=O)[C@H]1CC[C@H]2[C@@H]3CCC4=CC(=O)CC[C@]4(C)[C@H]3CC[C@]12C`, the outcome was “inactive”. In the case of `CC(C)(C)[C@@H](O)[C@@H](Cc1ccc(Cl)cc1)n1cncn1`, the AC50 is reported as 16.5 µM (active). `c1ccc2[nH]c(-c3cscn3)nc2c1` was tested, and the outcome was “inactive”. For `O=C(O)c1ccccc1`, the outcome was “inactive”. For `CSC(=O)c1cccc2nnsc12`, the outcome was “inactive”. For `C[C@]12C[C@H](O)[C@H]3[C@@H](CCC4=CC(=O)CC[C@@]43C)[C@@H]1CC[C@@H]2C(=O)CO`, the outcome was “inactive”. For `COC(=O)c1ccccc1C(=O)O`, the outcome was “inactive”. `CCCOC(=O)NCCCN(C)C` was tested, and the outcome was “inactive”. `O=C(c1ccccc1)C1CCCCC1` was tested, and the outcome was “inactive”. With `N[C@@H](Cc1cc(I)c(Oc2ccc(O)c(I)c2)c(I)c1)C(=O)O` the AC50 was 0.00787 µM (active). In the case of `CCCOC(=O)c1ccc(C(=O)OCCC)nc1`, the outcome is reported as “inactive”. `CCOC(=O)COc1cc(-n2ncc(C(F)(F)F)c(C)c2=O)c(F)cc1Cl` was tested, and the outcome was “inactive”. `COc1c(Cl)ccc(Cl)c1C(=O)O` was tested, and the outcome was “inactive”. For `O=C(O)C1(C(=O)Nc2ccc(Cl)cc2Cl)CC1`, the outcome was “inactive”. In the case of `CCN(CC)C(=O)c1cccc(C)c1`, the outcome is reported as “inactive”. For `CCCCOC(=O)C(C)Oc1ccc(Oc2ccc(C(F)(F)F)cn2)cc1` (stereo not given), the outcome was “inactive”. `CCCCC(CC)CN1C(=O)C2C3C=CC(C3)C2C1=O` (stereo not given) was tested, and the AC50 was 58.4 µM (active).
